Test results as given in PubChem BioAssay (NCI).
The panel holds about 83,000 compounds, 20% with a hit somewhere; the sample as a whole holds those more often.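 Results are percent growth after 48 hours of single-concentration exposure. 100 means growth as in untreated cells, lower positive values show inhibition; negative values down to -100 show cell death.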 Activity calls are given as the source filed them. How the source made its calls: active means growth percent below 10; inactive means the rest.

Legend:
Experiment in all cases: NCI-60 one-dose screen, 48 h (100 = growth as untreated, 0 = no growth, -100 = all killed)
Details in all cases: 10 µM unless noted
HCT-15 colon = tested on: HCT-15 colon
HT29 colon = tested on: HT29 colon
SNB-75 CNS = tested on: SNB-75 CNS
SNB-19 CNS = tested on: SNB-19 CNS
U251 CNS = tested on: U251 CNS
PC-3 prostate = tested on: PC-3 prostate
SK-MEL-5 melanoma = tested on: SK-MEL-5 melanoma
UACC-62 melanoma = tested on: UACC-62 melanoma
LOX IMVI melanoma = tested on: LOX IMVI melanoma
SK-MEL-28 melanoma = tested on: SK-MEL-28 melanoma

Measured: growth

COc1cc(/C=C/C(=O)c2ccc(NC(=O)CSc3nnc(-c4ccc5nc(-c6ccccc6)[nH]c5c4)o3)cc2)cc(OC)c1OC
inactive: HCT-15 colon 87.6% | HT29 colon 104% | SNB-75 CNS 81.1% | SNB-19 CNS 84.4% | U251 CNS 80.6% | PC-3 prostate 99% | SK-MEL-5 melanoma 92.2% | UACC-62 melanoma 83% | LOX IMVI melanoma 56% | SK-MEL-28 melanoma 93.4%

COc1ccc(N2C(=O)c3cc(OC)c(OC)cc3NC2SCc2ccccc2)cc1 (stereo not given)
inactive: HCT-15 colon 96.1% | HT29 colon 116% | SNB-75 CNS 112% | SNB-19 CNS 109% | U251 CNS 108% | PC-3 prostate 102% | SK-MEL-5 melanoma 97% | UACC-62 melanoma 93.8% | LOX IMVI melanoma 94.8% | SK-MEL-28 melanoma 96.9%

C=CCn1c(SCC(=O)Nc2cccc(C(=O)/C=C/c3cccc([N+](=O)[O-])c3)c2)nc2ccccc2c1=O
inactive: HCT-15 colon 79.3% | HT29 colon 94.9% | SNB-75 CNS 85.5% | SNB-19 CNS 90.2% | U251 CNS 87.9% | PC-3 prostate 87.4% | SK-MEL-5 melanoma 98.6% | UACC-62 melanoma 77.2% | LOX IMVI melanoma 72.8% | SK-MEL-28 melanoma 95.4%

COc1cc2c3c(n(CCCNC4CCC4)c(=O)c2cc1OC)-c1cc2c(cc1C3=O)OCO2
inactive: SK-MEL-5 melanoma 76.8% | UACC-62 melanoma 59.1% | SK-MEL-28 melanoma 86.7%
active: HCT-15 colon -53% | HT29 colon -64.1% | SNB-75 CNS -67% | SNB-19 CNS -25.2% | U251 CNS -88.9% | PC-3 prostate -78.7% | LOX IMVI melanoma -72.8%

CCOC(=O)c1c(Nc2ccccc2)nn2c(-c3ccc(OC)c(OC)c3)ccnc12
inactive: HCT-15 colon 18.4% | HT29 colon 62.3% | SNB-75 CNS 68.7% | SNB-19 CNS 80.1% | U251 CNS 60.6% | PC-3 prostate 39.1% | SK-MEL-5 melanoma 32.4% | UACC-62 melanoma 77.1% | LOX IMVI melanoma 37.6% | SK-MEL-28 melanoma 65.8%

CCN1C(=O)N(CC)C2C1NN=C1SC(c3ccccc3)=CC(=O)N12 (stereo not given)
active: HT29 colon -8.74%
inactive: HCT-15 colon 19.2% | SNB-75 CNS 14% | SNB-19 CNS 31.8% | U251 CNS 14.5% | PC-3 prostate 17.1% | SK-MEL-5 melanoma 38.2% | UACC-62 melanoma 19.4% | LOX IMVI melanoma 40.1% | SK-MEL-28 melanoma 59.5%

COc1ccc(S(=O)(=O)n2cc(C=O)c3ccccc32)c(OC)c1
inactive: HCT-15 colon 40% | HT29 colon 107% | SNB-75 CNS 75.3% | SNB-19 CNS 85% | U251 CNS 52.8% | PC-3 prostate 66.3% | SK-MEL-5 melanoma 67.3% | UACC-62 melanoma 63.1% | LOX IMVI melanoma 64.3% | SK-MEL-28 melanoma 83.8%

Nc1nc(N)c2c(n1)NC(c1ccc(Cl)cc1)CC(c1ccc(Nc3nc(NCCO)nc(Nc4ccc(Cl)cc4)n3)cc1)=N2 (stereo not given)
inactive: SNB-75 CNS 77.9% | SNB-19 CNS 17.2% | PC-3 prostate 44.1% | SK-MEL-5 melanoma 48.4% | UACC-62 melanoma 91.2% | SK-MEL-28 melanoma 103%
active: HCT-15 colon 1.91% | HT29 colon -21.8% | U251 CNS -35.6% | LOX IMVI melanoma -90%

C#CCOc1ccc(C(Nc2cc(Cl)ccc2Cl)c2nnnn2C2CCCCC2)cc1 (stereo not given)
inactive: HCT-15 colon 86.4% | HT29 colon 92.7% | SNB-75 CNS 95.1% | SNB-19 CNS 86% | U251 CNS 82.7% | PC-3 prostate 76.9% | SK-MEL-5 melanoma 95.4% | UACC-62 melanoma 66.7% | LOX IMVI melanoma 97.7% | SK-MEL-28 melanoma 107%

COc1cc(O)c2c(c1)[C@H]1O[C@@H]1C[C@H](O)[C@H](O)C(=O)/C=C\C[C@H](C)OC2=O
active: SK-MEL-5 melanoma 7.59% | UACC-62 melanoma -12.4% | SK-MEL-28 melanoma 6.98%
inactive: HCT-15 colon 28.7% | HT29 colon 12.6% | SNB-75 CNS 87.1% | SNB-19 CNS 81.3% | U251 CNS 72.4% | PC-3 prostate 66.8% | LOX IMVI melanoma 32.3%

Oc1ccc(CSc2nnc(-c3cnccn3)o2)c2cccnc12
inactive: HCT-15 colon 13.8% | HT29 colon 25.2% | SNB-75 CNS 26.5% | SNB-19 CNS 18.1% | U251 CNS 18.5% | PC-3 prostate 15.2% | UACC-62 melanoma 15% | LOX IMVI melanoma 17.5% | SK-MEL-28 melanoma 37.6%
active: SK-MEL-5 melanoma -38.5%

CNC(=O)c1cc(Oc2ccc3nc(NC(=O)c4cc(C)cc(C)c4)sc3c2)ccn1
inactive: HCT-15 colon 66.9% | HT29 colon 86% | SNB-75 CNS 85.5% | SNB-19 CNS 81.3% | U251 CNS 89.3% | PC-3 prostate 47.9% | SK-MEL-5 melanoma 77.4% | UACC-62 melanoma 76.9% | LOX IMVI melanoma 102% | SK-MEL-28 melanoma 79.9%

O=C(/C=C/c1cccc(O)c1)c1ccc(O)cc1
inactive: HCT-15 colon 49.6% | HT29 colon 80.7% | SNB-75 CNS 103% | SNB-19 CNS 74.9% | U251 CNS 43.3% | PC-3 prostate 65.3% | SK-MEL-5 melanoma 96.9% | UACC-62 melanoma 80% | LOX IMVI melanoma 32.2% | SK-MEL-28 melanoma 101%

CN1CCN(c2ccc(NC(=O)Nc3ccc4c(ccn4-c4cccc(C(N)=O)n4)c3)cc2C(F)(F)F)CC1
inactive: SNB-75 CNS 82.2% | SNB-19 CNS 53.2% | U251 CNS 33.8% | PC-3 prostate 50.9% | SK-MEL-5 melanoma 75% | UACC-62 melanoma 94.1%
active: HCT-15 colon 3.6% | HT29 colon 5.77% | LOX IMVI melanoma -27.7% | SK-MEL-28 melanoma -53.6%

CC1COc2c(N3CCN(C)CC3)c(F)cc3c(=O)c(C(=O)N/N=C/c4cc[nH]c4)cn1c23 (stereo not given)
active: SNB-19 CNS 9.01% | U251 CNS -41.6% | LOX IMVI melanoma -88.5%
inactive: HCT-15 colon 47.1% | HT29 colon 14.6% | SNB-75 CNS 74.4% | PC-3 prostate 27.9% | SK-MEL-5 melanoma 25.3% | UACC-62 melanoma 76% | SK-MEL-28 melanoma 57.3%

NS(=O)(=O)c1ccc(Nc2nc(N/N=C/c3ccc(F)cc3)nc(Nc3ccccc3)n2)cc1
active: HT29 colon 4.73%
inactive: HCT-15 colon 79.3% | SNB-75 CNS 96.4% | SNB-19 CNS 69.9% | U251 CNS 11.9% | PC-3 prostate 39.9% | SK-MEL-5 melanoma 38.1% | UACC-62 melanoma 60.5% | LOX IMVI melanoma 60.6% | SK-MEL-28 melanoma 63.3%

CS(=O)(=O)c1nccc(-c2c(-c3ccc(F)c(OCc4ccccc4)c3)nc3sccn23)n1
active: PC-3 prostate -11.3%
inactive: HCT-15 colon 79.1% | HT29 colon 103% | SNB-75 CNS 103% | SNB-19 CNS 96.7% | U251 CNS 107% | SK-MEL-5 melanoma 96.2% | UACC-62 melanoma 87% | LOX IMVI melanoma 44.6% | SK-MEL-28 melanoma 85.9%

COc1ccc(/C=N/Nc2nc(Nc3ccccc3)nc(Nc3ccc(S(N)(=O)=O)cc3)n2)cc1
inactive: HCT-15 colon 68.2% | HT29 colon 55.3% | SNB-75 CNS 81.9% | SNB-19 CNS 86.3% | U251 CNS 66.8% | PC-3 prostate 75.8% | SK-MEL-5 melanoma 74.6% | UACC-62 melanoma 87% | LOX IMVI melanoma 52.5% | SK-MEL-28 melanoma 78.5%

CCOC(=O)Nc1ccc(-c2nc(-c3cccc(O)c3)c(-c3ccnc(Br)c3)[nH]2)cc1
active: PC-3 prostate 4.92%
inactive: HCT-15 colon 30.7% | HT29 colon 34.3% | SNB-75 CNS 14.7% | SNB-19 CNS 44.7% | U251 CNS 29.6% | SK-MEL-5 melanoma 23.6% | UACC-62 melanoma 24.3% | LOX IMVI melanoma 14.5% | SK-MEL-28 melanoma 46.9%

ClC(Cl)c1nc(-c2cccs2)n2nc(-c3ccccc3)cc2n1
active: HCT-15 colon 0.506% | HT29 colon -3.99% | SNB-19 CNS -5.22% | U251 CNS -9.39% | PC-3 prostate -32.3% | SK-MEL-28 melanoma -45.9%
inactive: SNB-75 CNS 48% | SK-MEL-5 melanoma 89.8% | UACC-62 melanoma 23.6% | LOX IMVI melanoma 83.5%

CC(C)=CCc1c(O)c(CC=C(C)C)c2c(c1O)C(=O)C1=C[C@@H]3C[C@H]4C(C)(C)O[C@@](C/C=C(\C)C(=O)O)(C3=O)[C@@]14O2
active: HCT-15 colon -30% | HT29 colon -11.1% | U251 CNS -71.9% | SK-MEL-5 melanoma -94.9% | UACC-62 melanoma -22.3% | LOX IMVI melanoma -97% | SK-MEL-28 melanoma -11.2%
inactive: SNB-75 CNS 33.7% | SNB-19 CNS 41.6% | PC-3 prostate 11.3%

COc1ccc(S(=O)(=O)NCCCNc2nccc(-n3cnc4ccccc43)n2)cc1
inactive: HCT-15 colon 92.3% | HT29 colon 99.7% | SNB-75 CNS 88.2% | SNB-19 CNS 100% | U251 CNS 94.5% | PC-3 prostate 89.7% | SK-MEL-5 melanoma 70.1% | UACC-62 melanoma 76.3% | LOX IMVI melanoma 93.4% | SK-MEL-28 melanoma 106%

Cc1nc(-c2cc3ccccc3c(N3CCN(C)CC3)n2)cs1
inactive: HCT-15 colon 92.1% | HT29 colon 96.4% | SNB-75 CNS 76.2% | SNB-19 CNS 90.1% | U251 CNS 96.4% | PC-3 prostate 86.8% | SK-MEL-5 melanoma 95.4% | UACC-62 melanoma 90.8% | LOX IMVI melanoma 84.7% | SK-MEL-28 melanoma 107%

C/C(=C(/c1ccc(O)cc1)c1ccc(OCCN(C)C)cc1)c1ccc(Cl)cc1
inactive: SNB-75 CNS 63.8% | SNB-19 CNS 59.7% | U251 CNS 35.3% | PC-3 prostate 52.1% | SK-MEL-5 melanoma 42.9%
active: HCT-15 colon -26.8% | HT29 colon -51.3% | UACC-62 melanoma -27.3% | LOX IMVI melanoma -22.2% | SK-MEL-28 melanoma -74.1%

C#CCOc1ccc(/C=N/Nc2nc(-c3cc4cc(Br)cc(Br)c4oc3=O)cs2)cc1
inactive: HCT-15 colon 95.2% | HT29 colon 104% | SNB-75 CNS 90.3% | SNB-19 CNS 104% | U251 CNS 96.2% | PC-3 prostate 88.1% | SK-MEL-5 melanoma 98.5% | UACC-62 melanoma 88.1% | LOX IMVI melanoma 102% | SK-MEL-28 melanoma 106%

O=C(NNc1nc2cc(F)c(F)cc2n2cccc12)c1cccnn1
inactive: HCT-15 colon 29.1% | HT29 colon 29.5% | SNB-75 CNS 33.7% | SNB-19 CNS 22.6% | U251 CNS 14.8% | PC-3 prostate 33.7% | UACC-62 melanoma 10.5% | SK-MEL-28 melanoma 27.3%
active: SK-MEL-5 melanoma -36.8% | LOX IMVI melanoma 3.83%
